# Assay results as given in PubChem BioAssay (NCATS).
# Active and inactive are the calls of the source. The call rests on the fitted dose curve; in most records, active means well fitted curve in the direction sought with a large enough effect; inconclusive means small, poorly fitted or top-dose-only effect, or effect the other way, or another doubt; inactive means no such curve, though single readings can be large or run the other way.
# Assay: Inducers of the Endoplasmic Reticulum Stress Response (ERSR) in human glioma: Validation (AID 504836); further: 0% is about no effect
# Settings: human glioma cells, ER stress response reporter; series mostly up to 38.3 µM; activation: at the top concentration
# Text: Primary protein unfolding takes place for many diseases, including diabetes and hypoxia, , and triggers a reaction in the cells called ER stress response (ERSR). ). ERSR is designed as a repair mechanism, but ultimately leads to cell death via apoptosis if conditions triggering protein unfolding persist (1). The molecular clue to ERSR activation is the enhancement of the expression of key molecular chaperones, including the glucose regulated protein (GRP) 78. GRP78 is the main sensor for protein folding and the main actuator of the ERSR.
# In a collaboration between the Southern Research Institute and the NIH Chemical Genomics Center, a cell based screen was developed that reliably uses GRP78 as a sensor to identify small molecules as inducers of ERSR. In resting conditions, GRP78 binds proteins and acts as a natural repressor. Once unfolded proteins are present in the ER, GRP78 releases some of the repressors and binds to the unfolded proteins. The release of the repressors executes the ERSR program. Using a human glioma cell line in a miniaturized, luminescent format, a high-throughput screen was developed to identify actuators of the ERSR.
# (1) Soboloff, J. and S. A. Berger (2002). "Sustained ER Ca2+ depletion suppresses protein synthesis and induces activation-enhanced cell death in mast cells." J Biol Chem 277(16): 13812-20.
# NIH Chemical Genomics Center [NCGC]
# NIH Molecular Libraries Probe Centers Network [MLPCN]
# Assay Submitter (PI): Maurizio Grimaldi, Southern Research Institute
# Stable transfected human glioma cell line, U87-MG, are dispensed at density 1000 cells/well into Greiner white solid bottom 1536-well assay plates. Compounds are transferred via Kalypsys pin tool equipped with 1536-pin array (10nl slotted pins, V&P Scientific, San Diego, CA). The assay plates will be incubated for 16 hours and developed by adding appropriate quantities of the Promega Bright Glo reagent. The plates will be incubated at room temperature for 10 minutes prior to being transferred into a ViewLux high-throughput CCD imager (PerkinElmer), wherein end-point measurements of luminescence are acquired.
row,Structure (SMILES),activation
1,CC1(C)CCC(NC(=O)[C@@H](N)CCC(=O)O)CC1,-1.63% (inactive)
2,CCCn1c(=O)c2c(ncn2C)n(CCC)c1=O,-0.588% (inactive)
3,CC1(C)CCC=[N+]1[O-],0.486% (inactive)
4,Cn1c(=O)[nH]c2ncn(C)c2c1=O,-3.67% (inactive)
5,O=C(O)/C(=C/c1c(C(=O)O)[nH]c2cc(Cl)cc(Cl)c12)c1ccccc1,2.31% (inactive)
6,Cc1nc2n(c(=O)c1CCN1CCC(c3noc4cc(F)ccc34)CC1)CCCC2O (stereo not given),-1.9% (inactive)
7,C[N+]1(CCCCC[N+]2(C)CCCC2)CCCC1,2.07% (inactive)
8,N[C@H](C(=O)O)c1cc(O)cc(O)c1,0.736% (inactive)
9,C[N+](C)(C)CC=O,-2.73% (inactive)
10,CC(=O)O[C@H]1Cc2ccccc2N(C(N)=O)c2ccccc21,-4.79% (inactive)
11,Clc1ccc(N2CCN(Cc3c[nH]c4ncccc34)CC2)cc1,-4.58% (inactive)
12,CC(=O)O[C@H]1CC2(C)[C@@H](C[C@@H](O)[C@H]3[C@@]4(C)CC[C@@H](O)[C@@H](C)[C@@H]4CC[C@@]32C)C1=C(CCC=C(C)C)C(=O)O (stereo not given in full),-5.09% (inactive)
13,CCCCC#Cc1nc(NC)c2ncn([C@@H]3O[C@H](CO)[C@@H](O)[C@H]3O)c2n1,-1.54% (inactive)
14,NCCSSCCN,-1.02% (inactive)
15,Cn1cnc2c(NCc3ccccc3)nc(NCCO)nc21,-1.03% (inactive)
16,NC1CCN(O)C1=O (stereo not given),-2.98% (inactive)
17,O=C(c1ccc2c(c1)OCCO2)N1CCCCC1,-2.18% (inactive)
18,O=c1[nH]c2cc(C(F)(F)F)ccc2n1-c1cc(C(F)(F)F)ccc1O,0.0129% (inactive)
19,CN1CCc2cc(Cl)c(O)cc2[C@@H](c2ccccc2)C1,-3.74% (inactive)
20,CC(=O)/C(C)=N/O,0.167% (inactive)

row,Structure (SMILES),activation
1,CCn1c(=O)[nH]c2cc(Cl)c(Cl)cc21,-2.66% (inactive)
2,NC(=O)c1ncn([C@@H]2O[C@H](CO)[C@@H](O)[C@H]2O)n1,-0.404% (inactive)
3,O=c1c(-c2ccc(O)cc2)coc2cc(O)ccc12,-10.9% (inactive)
4,CN(C)C(N)=NCCC[C@H](N)C(=O)O,-4% (inactive)
5,CCCCCCCCCCCCCCCC(=O)OC(CC(=O)O)C[N+](C)(C)C (stereo not given),7.64% (inactive)
6,COC(=O)[C@H]1[C@H]2C[C@H]3c4[nH]c5ccccc5c4CCN3C[C@H]2CC[C@@H]1O,-2.42% (inactive)
7,NC1CONC1=O (stereo not given),-1.07% (inactive)
8,Nc1ccc(-c2ccc3ccccc3n2)cc1,-10.1% (inactive)
9,N#Cc1cc([N+](=O)[O-])c2sc(C(N)=O)[n+]([O-])c2c1,-0.604% (inactive)
10,O=Nc1ccc2oc(=O)ccc2c1,-3.5% (inactive)
11,CCCOC(=O)c1c(-c2ccccc2)nc(CC)c(C(=O)SCC)c1CCC,-3.68% (inactive)
12,N#C/C(=C\c1ccc(O)c(O)c1)C(=O)NCCCNC(=O)/C(C#N)=C/c1ccc(O)c(O)c1,-0.752% (inactive)
13,CC[n+]1c(/C=C/C=C2/N(C)c3ccccc3C2(C)C)sc2ccccc21,-10.4% (inactive)
14,O=C(O)c1cc(=O)c2c(Cl)cc(Cl)cc2[nH]1,-3.04% (inactive)
15,C[C@@]1(C2CCCC2)Cc2cc(OCC(=O)O)c(Cl)c(Cl)c2C1=O,-0.741% (inactive)
16,C=CC1(C)CC(=O)C2(O)C(C)(O1)C(OC(C)=O)C(O)C1C(C)(C)CCC(O)C12C (stereo not given),6.95% (inactive)
17,COc1cccc(C(=O)NCCN2CCN(c3ccc(Cl)cc3)CC2)c1,-2.39% (inactive)
18,Cc1ccccc1CNc1ncnc2c1ncn2C1OC(CO)C(O)C1O (stereo not given),6.81% (inactive)
19,NC(=S)NCCC[C@H](N)C(=O)O,-2.5% (inactive)
20,COc1ccccc1N1CCN(CCCCNC(=O)c2ccc3ccccc3c2)CC1,1.55% (inactive)
